Laboratory results from PubChem BioAssay AID1053124 (Broad Institute, 2014).
Entries with a potency or affinity are not part of this list. The source made the active and inactive calls.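 Rule for the calls: active = cell killing whose fitted half-effect concentration is at most twice the top valid dose tested; inconclusive = flat curve with 30 to 70% killing, or a poor fit; inactive = effect in the rising direction, plus the rest.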

Assay: viability loss in A549 lung cells – cell-based, ATP luminescence, cherry-pick, set 2, cytotoxicity control, dose response (AID 1053124)
Conditions: ATP luminescence (CellTiter-Glo), 72 h; series mostly up to 26 µM

Row | Structure (SMILES) | outcome
1 | O=C(O)c1cccc(Nc2nc(-c3cc4ccccc4oc3=O)cs2)c1 | inactive
2 | CCc1cccc(OC2OC(CO)C(O)C(O)C2NC(C)=O)c1 (stereo not drawn) | inactive
3 | CCOCCCNC(=S)N1CCCN(c2nc3cc(C)c(C)cc3cc2C#N)CC1 | inactive
4 | CCn1c2ccccc2c(=O)c2ccccc21 | inactive
5 | O=C(NNc1cc(N2CCCC2)nc(N2CCCC2)n1)c1ccc([N+](=O)[O-])cc1 | inactive
6 | COc1cccc(N2CCN(C(=O)C3CCCN(S(=O)(=O)c4cnc[nH]4)C3)CC2)c1 (stereo not drawn) | inactive
7 | CCC(C)n1c(=N)c(C#N)cc2c(=O)n3cccc(C)c3nc21 (stereo not drawn) | inactive
8 | CC(=O)c1sc(N/N=C\c2ccc(N(C)C)cc2)nc1C | inactive
9 | Cc1ccc(OCC(=O)NNc2c3ccccc3nc3ccccc23)cc1 | inactive
10 | CC1(C)CC(=O)C2=C(C1)OC(N)=C(C#N)[C@@H]2c1ccccc1[N+](=O)[O-] | inactive
11 | CNC(=O)c1ccc(NC(=O)c2cccc(C(F)(F)F)c2)cc1 | inactive
12 | COc1ccc(C(=O)Oc2cc(N)n(S(=O)(=O)c3ccccc3)n2)cc1 | inactive
13 | CCOc1ccc2nc(NCCCNC(=O)c3cc(OC)c(OC)c(OC)c3)c(C#N)cc2c1 | inactive
14 | CC(=O)NNc1cc(N2CCOCC2)nc(N2CCOCC2)n1 | inactive
15 | Cc1ccc(-c2nc3ccsc3c(=O)[nH]2)cc1 | inactive
16 | CCOC(=O)c1cc2c(=O)n3ccccc3nc2n(Cc2ccc(Cl)cc2)c1=N | inactive
17 | COCCn1c(=N)c(S(=O)(=O)c2ccc(F)cc2)cc2c(=O)n3ccccc3nc21 | inactive
18 | CCc1nnc(NC(=O)c2ccc(-c3ccccc3F)o2)s1 | inactive
19 | [O-]/[N+](=C/c1ccccc1)c1ccccc1 | inactive
20 | COc1ccc(C2C3=C(CCCC3=O)N(CC(=O)O)C3=C2C(=O)CCC3)cc1 | inactive
21 | N#C/C(=C\c1ccc(N2CCOCC2)o1)C(=O)NCCc1ccccc1 | inactive
22 | Cc1cccn2c(=O)c3cc(C(N)=S)c(=N)n(CCCN4CCOCC4)c3nc12 | inactive
23 | C=Cc1ccc(Cn2c(C)c(C(=O)NCc3cccc(C)c3)sc2=O)cc1 | inactive
